Legend:
Assay in all cases: PBM binding z-score (relative to random genomic background probes); higher = stronger binding; sequences stand for … in GC…GCGATTGACAGCGTAGAATGAAGG
[1] = system: FXR:RXRa (NR concentration 270 nM, RXRa partner concentration 90 nM)
Method in brief: (§1)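 Binding z-scores take random background probes as their reference. They come from custom Agilent 4×180K protein-binding microarrays incubated 1 h with ligand-free nuclear receptor dimers, with antibodies against each partner (one per run) detecting binding. Scanned fluorescence was regression-normalized.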

[2] = system: LXRa:RXRa (NR concentration 270 nM, RXRa partner concentration 90 nM)
Method in brief: as §1

[3] = system: LXRa homodimer (NR concentration 270 nM)
Method in brief: as §1

[4] = system: LXRb:RXRa (NR concentration 270 nM, RXRa partner concentration 90 nM)
Method in brief: as §1

[5] = system: LXRb homodimer (NR concentration 270 nM)
Method in brief: as §1

[6] = system: PPARa:RXRa (NR concentration 270 nM, RXRa partner concentration 90 nM)
Method in brief: as §1

[7] = system: PPARg:RXRa (NR concentration 180 nM, RXRa partner concentration 90 nM)
Method in brief: as §1

[8] = system: PPARg:RXRa 270nM:90nM, anti-RXR (NR concentration 270 nM, RXRa partner concentration 90 nM)
Method in brief: as §1

[9] = system: PPARg:RXRa 30nM:10nM, anti-RXR (NR concentration 30 nM, RXRa partner concentration 10 nM)
Method in brief: as §1

[10] = system: PPARg:RXRa 90nM:30nM, anti-RXR (NR concentration 90 nM, RXRa partner concentration 30 nM)
Method in brief: as §1

[11] = system: PPARg:RXRa DBDmut IVT, anti-RXR (DBD mutation: RXRa K156A/R161A, NR concentration 270 nM, RXRa partner concentration 90 nM)
Method in brief: as §1

[12] = system: PPARg:RXRa IVT, anti-PPARg (NR concentration 270 nM, RXRa partner concentration 90 nM)
Method in brief: as §1

[13] = system: PPARg DBDmut:RXRa IVT, anti-PPARg (DBD mutation: PPARg1 K132A/R137A, NR concentration 270 nM, RXRa partner concentration 90 nM)
Method in brief: as §1

[14] = system: PPARg DBDmut IVT, anti-PPARg (DBD mutation: PPARg1 K132A/R137A, NR concentration 270 nM)
Method in brief: as §1

[15] = system: PPARg homodimer (NR concentration 180 nM)
Method in brief: as §1

[16] = system: PXR:RXRa (NR concentration 270 nM, RXRa partner concentration 90 nM)
Method in brief: as §1

[17] = system: PXR homodimer (NR concentration 270 nM)
Method in brief: as §1

[18] = system: RARa:RXR (NR concentration 270 nM, RXRa partner concentration 90 nM)
Method in brief: as §1

[19] = system: RARa homodimer (NR concentration 270 nM)
Method in brief: as §1

[20] = system: RARb:RXRa (NR concentration 270 nM, RXRa partner concentration 90 nM)
Method in brief: as §1

Sequence	PBM binding z-score [1]	PBM binding z-score [2]	PBM binding z-score [3]	PBM binding z-score [4]	PBM binding z-score [5]	PBM binding z-score [6]	PBM binding z-score [7]	PBM binding z-score [8]	PBM binding z-score [9]	PBM binding z-score [10]	PBM binding z-score [11]	PBM binding z-score [12]	PBM binding z-score [13]	PBM binding z-score [14]	PBM binding z-score [15]	PBM binding z-score [16]	PBM binding z-score [17]	PBM binding z-score [18]	PBM binding z-score [19]	PBM binding z-score [20]
CGTCCAAGGTGAAGGTCAGTGAAAGAGACTCGAA	1.84	1.4	-0.233	1.25	-0.872	3.04	2.5	2.81	0.634	1.96	1.92	2.94	-0.298	-0.465	0.911	1.43	-0.222	2.11	0.387	3.93
CGGCCAAGGTCATAGGAGGTCAGTGAAGACAGAT	7.73	7.58	4.26	6.03	0.344	5.82	5.92	5.6	2.38	4.77	2.94	4.46	-0.828	-0.774	4.97	6.76	3.6	5.88	1.82	5.29
CCGATTGGGGCATAAGGTTACCATAAGCCAGCCC	0.433	2.07	-0.331	0.749	-0.968	1.96	1.92	2.87	0.812	2.27	1.21	1.53	-1.1	-1.31	0.682	0.17	-0.12	1.42	-0.579	1.66
GCTCGGAGGACAAGGTCAGAGGTTTGTCCGTAGA	1.77	1.52	-0.501	1.28	-0.78	2.39	1.75	2.59	0.214	2.08	-0.0469	1.09	-1.25	-0.886	0.801	1.78	-0.0547	2.19	-0.638	3.47
AGTCAAAGTTCAGGACGAGGTAACGTGAAGCACG	4.49	3.69	1	1.68	-0.0491	3.33	4.84	4.84	2.04	4.12	-0.189	2.06	0.679	0.0315	1.48	2.72	0.947	2.65	1.04	4.51
CAAACTAGGTCAAGAGGTCAAGGTCCGCTTCCCG	6.64	6.02	4.56	4.63	1.32	6.41	9.76	8.19	6.69	8.28	8.52	8.45	0.83	-0.359	5.33	5.88	1.72	7.29	2.29	5.54
GGAACGAGGGCAAAGTTGATAGCCTCTGTCGACG	1.19	0.817	-0.461	0.459	-0.828	3.93	6.54	7.37	5.66	7.65	4.2	4.33	-0.184	-0.449	0.223	1.1	-0.21	1.37	-0.637	2.24
CCGACTGGTGCAAGGTTACCATAACGCACAGCCA	-0.035	0.459	-0.262	0.654	-1.22	0.831	0.89	0.462	-0.236	0.039	-0.528	-0.0659	-0.402	-0.928	0.54	0.357	-0.288	0.554	0.0426	0.894
AGATGTAGGTTACATCCGGGTCATTCAGGCTATG	2.09	4.32	0.937	2.54	0.043	4.14	5.05	4.32	1.77	3.53	7	7.07	0.707	1.29	1.58	3.72	2.06	3.68	-0.0966	2.24
ACAGTCAGGTGAGTGAAGGTAACTCAGCTGGACG	0.264	0.217	-0.578	-0.682	-0.538	-0.317	0.268	0.101	-0.17	-0.277	0.794	0.82	-0.123	-0.515	-0.608	-0.47	-0.728	-0.00233	0.0121	0.775
AGAATGAGGTTACCAAAGACCAGGGAAACGCTTG	1.97	4.34	-0.091	1.87	-0.385	3.27	2.53	2.62	0.863	1.86	3.86	3.33	0.85	0.62	0.291	1.22	-0.349	2.06	-0.134	2.11
CAGTCTAGGTCAGGGCCAGTATAGGAGGAACGTT	1.52	1.1	-0.0547	0.856	-0.215	2.68	2.64	2.85	1	1.96	5.44	4.91	0.454	-0.134	1.53	0.376	0.305	1.2	0.439	3.48
CTATCAAGGTGAACAAGGTCGTTGATTACTATTC	1.16	1.14	-0.163	1.54	-0.39	2.47	1.53	1.51	0.103	0.808	3.58	3.69	0.759	0.594	0.866	2.7	2.19	2.38	0.109	2.22
CGAACTAGGTCATTGACAGGACAGAGAATAGTAA	4.59	3.18	0.538	1.92	0.12	4.71	7.41	6.39	3.83	6.06	8	8.14	4.58	3.51	2.33	1.5	-0.262	2.19	0.528	3.65
GCGACTGGGGCATCAGCAGGTTATCATAACTTAA	-0.342	-0.258	-0.199	0.87	-0.615	1.38	0.968	0.916	-0.378	0.369	3.69	3.13	-0.424	-0.757	0.000895	0.377	-0.554	0.458	-0.474	0.845
CGTCAAGGTTCAAGGTAACGTAACAGAAAGCAGC	4.59	3.3	0.601	2.06	-0.166	3.56	2.25	2.63	0.331	1.55	-0.0787	0.903	-0.883	-0.847	1.12	1.87	0.422	2.3	-0.0336	3.24
CGAACTAGGTCAAGGACAGTGACTCTCCGCACGC	3.47	2.28	0.349	1.58	-0.267	4.79	7.35	6.66	3.92	6.28	8.38	8.3	1.83	0.467	1.66	1.37	-0.264	2.54	0.541	3.95
CCGACTGGGGCATAAGGTTAACATAAGCCAGCCC	0.54	1.08	-0.335	0.945	-1.21	2.22	2.6	3.42	1.27	2.84	3.23	3.36	-0.239	-1.26	0.548	0.636	-0.242	1.51	-0.431	1.88
ACTAGCAGGCCAAGTTTGCGTCACTCAAACAAAG	-0.42	-0.547	-0.38	-0.386	-0.402	-0.395	-0.346	-0.378	-0.74	-0.227	0.769	0.225	0.102	-0.27	-0.265	-0.294	-0.479	-0.264	-0.243	0.486
CGTCCAAGCTCAAGGTCAGTGAAAGAGACTCGAA	1.45	1.33	0.213	1.25	-0.283	1.93	0.495	1.14	0.132	0.792	-0.0335	0.547	-0.701	-0.496	1.59	1.51	0.437	1.86	0.0805	3.43
ATCGAAAGGTCGAGGGGAGTATAGAGAAAGGGAA	4.46	3.49	0.308	2.92	1.64	4.58	2.97	3.17	1.13	2.36	0.44	1.72	1.88	1.27	1.83	2.27	0.897	3.24	1.45	3.97
TCTTGTAGATCAAAGGTTAAGGAAGCCGAAGCCT	1.76	1.94	0.12	1.9	-0.272	4.8	7.91	7.99	7.63	8.41	2.14	3.75	1.3	0.543	1.02	2.01	-0.532	2.9	0.593	2.11
AACGAAAGGTCGAGGTGAGTATAGAGAAAGGGAA	4.3	3.7	-0.0292	2.86	0.0857	4.71	3.34	3.82	1.16	2.59	0.47	2.34	0.731	0.177	1.1	2.6	0.272	3.51	0.313	4.23
CCTACTGGGGCAAAAAGGTCATTGATGCCGATAA	3.82	4.34	2.86	3.92	0.284	4.96	4.68	5.28	2.57	4.43	4.52	5.48	0.778	1.73	5.37	5.17	5.54	5.35	2.82	4.08
ATCTCTAGGTAAAGATAGTTCAGTGATTGCAAAT	0.768	3.86	0.679	1.04	0.794	0.72	0.511	0.72	0.406	0.607	2.16	1.82	0.778	1.85	1.19	1.38	0.822	0.722	1.29	0.865
ATCTCTAGGTAAGACTCAGTTTAGTGAAGAACGC	0.613	0.734	0.489	0.362	0.843	-0.0694	0.158	0.112	0.213	0.579	2.06	1.06	1.01	0.79	0.494	0.177	0.554	0.162	1.22	0.222

From the supplement of paper PMC6555819
